# SARS PLP yeast: qHTS of Yeast-based Assay for SARS-CoV PLP | 0.19% of 330,000 active | Potency, µM (doses to about 32.9 µM), inactives show at the highest dose activity, positive = growth rescue, actives largely listed as activators | S. cerevisiae expressing SARS-CoV PLpro, growth rescue; calls by dose curve; also: 0% is about no effect; nearly all actives have a fitted effect of over 55% in size
# Pf growth 96h: Primary qHTS for delayed death inhibitors of the malarial parasite plastid, 96 hour incubation | AID 504834, 2011 | Potency, µM (doses to about 28.7 µM), for inactives: top-dose activity change, negative = inhibition, usual class: inhibitors | P. falciparum luciferase reporter growth, 96 h | 6.9% of 320,000 active; also: % is scaled to controls: 0 for no effect and ±100 for the full control effect
#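 P. falciparum expressing integrated firefly luciferase, in erythrocytes at 2% hematocrit, 0.05% parasitemia, incubated with compounds 96 h at 37 C, 5% CO2. Growth inhibition read as loss of luminescence; two-generation exposure targets delayed-death apicoplast inhibitors.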
# AmpC inh detg: qHTS Inhibitors of AmpC Beta-Lactamase (assay with detergent); P00811; AmpC hydrolysis of nitrocefin, absorbance 480 nm, 0.01% Triton; Potency, µM (series often up to 114 µM), without a hit: top-dose activity change, negative = inhibition, most hits filed as inhibitors; 0.041% of 370,000 active;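 also: 0% = no-compound wells and -100% = no-enzyme wells; nearly all actives have a fitted effect of over 25% in size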
# Target sequence (P00811 whole entry, looked up): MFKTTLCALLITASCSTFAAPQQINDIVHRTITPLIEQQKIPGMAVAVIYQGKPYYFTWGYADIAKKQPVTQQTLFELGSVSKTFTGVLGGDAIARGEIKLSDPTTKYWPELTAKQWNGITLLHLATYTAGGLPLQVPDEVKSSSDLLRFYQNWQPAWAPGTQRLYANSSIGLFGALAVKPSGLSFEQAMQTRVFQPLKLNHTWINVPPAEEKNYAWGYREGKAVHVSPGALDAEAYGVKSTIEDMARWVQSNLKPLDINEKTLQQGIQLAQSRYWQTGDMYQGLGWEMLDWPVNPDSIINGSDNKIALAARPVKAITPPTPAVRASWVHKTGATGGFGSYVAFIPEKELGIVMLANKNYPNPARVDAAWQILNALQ
#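 20 mM phosphate pH 7.0 + 0.01% (detergent screen) or 0.0001% Triton X-100; 5.3 nM AmpC reagent; cpd preinc 15 min RT; nitrocefin (800 uM stock) to start; A480 q20 s × 4 min; Activity was normalised to no-enzyme and no-compound control wells.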
# Pf growth 48h: Primary qHTS for delayed death inhibitors of the malarial parasite plastid, 48 hour incubation. P. falciparum luciferase growth in erythrocytes, 48 h. Potency, µM (doses to about 28.7 µM), without a hit: top-dose activity change, negative = inhibition, usual class: inhibitors. 5.9% of 310,000 active; also: % is scaled to controls: 0 for no effect and ±100 for the full control effect
#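 Parasite viability was followed by luminescence of a genomically integrated firefly luciferase. Cultures held 0.1% parasitemia at 2% hematocrit (final), incubated under 5% CO2 at 37 C.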
# Sm TGR inh: qHTS Assay for the Inhibitors of Schistosoma Mansoni Peroxiredoxins; 3% of 360,000 active; Potency, µM (doses to about 114 µM), for the others: at the highest dose activity change, negative = inhibition, usual class: inhibitors; Schistosoma mansoni thioredoxin glutathione reductase (TGR), Q962Y6; AID 485364, 2010; purified TGR, DTNB reduction, TNB absorbance 405 nm; also: % is scaled to controls: 0 for no effect and ±100 for the full control effect; nearly all actives have a fitted effect of over 60% in size
#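 Kinetic colorimetric format: TGR-catalysed, NADPH-driven DTNB reduction monitored via TNB absorbance. Enzyme dispensed at 20 nM; compound exposure 15 min at room temperature before reaction start.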
# AmpC inh no detg: qHTS Inhibitors of AmpC Beta-Lactamase (assay without detergent). P00811. AmpC nitrocefin hydrolysis, absorbance 480 nm, 0.0001% Triton. Potency, µM (doses to about 57.1 µM), for inactives: at the top dose activity change, negative = inhibition, hits mostly inhibitors. 0.52% of 330,000 active;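 also: plate controls were no compound for no effect and no enzyme for full effect; nearly all actives have a fitted effect of over 20% in size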
#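 20 mM phosphate pH 7.0 + 0.01% (detergent screen) or 0.0001% Triton X-100; 5.3 nM AmpC reagent; cpd preinc 15 min RT; nitrocefin (800 uM stock) to start; A480 q20 s × 4 min; Activity was normalised to no-enzyme and no-compound control wells.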
# Numbers without * were called inactive; ? = inconclusive; / = no result shown; [ ] = another dose, or the depositor's remark. Sampled rows, rich in hits. Any-hit rate of the full collection: about 12%. Unless noted, calls follow the shape of the dose curve; as a rule, active = well fitted curve in the direction sought with a large enough effect; inconclusive = small, poorly fitted or top-dose-only effect, or another doubt; inactive = no such curve, though single readings can be large; an effect the other way counts as inactive or inconclusive. Potency is read from the fitted curve at half-maximal effect.
SMILES,SARS PLP yeast,Pf growth 96h,AmpC inh detg,Pf growth 48h,Sm TGR inh,AmpC inh no detg
COc1ccc(-c2cc(C(F)(F)F)n3ncc(C(=O)NCc4ccco4)c3n2)cc1,-3%,0%,1%,?,45µM*,-13%
COCCN(C(=O)c1ccc2ccccc2c1)c1c(N)n(Cc2ccccc2)c(=O)[nH]c1=O,0%,-28%,7%,-1%,1%,16%
CCOc1ccc(C(C(=O)NCC2CCCO2)N(CCc2cccc(C)c2)C(=O)c2snc(C(N)=O)c2N)cc1 (centres undefined),-39%,-1%,-9%,9.3µM*,-12%,150%
CC(=O)N1CCN(c2ncnc3sc(-c4ccccc4)cc23)CC1,-2%,?,7%,17%,-9%,127%
O=C1N(Cc2cccnc2)C[C@@H]2C[C@@H](c3ccc4nonc4c3)N3CCC[C@@]123,-1%,23%,-3%,2%,28µM*,23%
CCc1ccc(NC(=O)Cn2c(=O)n(CCC(=O)NC3CCN(Cc4ccccc4)CC3)c(=O)c3ccccc32)cc1,-1%,-12%,-7%,-12%,-3%,1%
Cc1cnc(C(=O)OCC(=O)N2CCC(C)CC2)cn1,-1%,/,/,/,/,-12%
CCNC(=O)CON=C1c2ccccc2-c2ccccc21,?,-9%,-8%,8%,-23%,-3%
Cc1ccc2c(=O)cc(C(=O)Nc3c(C)n(C)n(-c4ccccc4)c3=O)oc2c1,/,/,7%,/,-10%,/
Cc1cc(C)c(S(=O)(=O)c2ccccc2C)c(Cl)n1,4%,15%,?,3%,-16%,-15%
Cc1ccc(C2c3[nH]c4ccccc4c3C[C@H]3C(=O)N(c4ccccc4C(=O)NCCCN4CCOCC4)C(=O)N23)cc1 (some centres undefined),-2%,?,-13%,?,2%,333%
Cc1cccc(OCc2nc(C#N)c(NCc3ccc4c(c3)OCO4)o2)c1,5%,-6%,-2%,/,4%,-20%
Cc1ccc2cccc(Oc3ncnc4scc(-c5ccccc5)c34)c2n1,2%,?,1%,10µM*,7%,39%
CS(=O)(=O)c1ccc(-c2nnn(CC(=O)N3CCCCC3)n2)cc1,2%,12µM*,?,2%,-4%,1%
Cc1ccc2nc(N3C(=O)C(O)=C(C(=O)c4ccc(C)o4)C3c3ccco3)sc2c1 (centres undefined),-3%,6.7µM*,-1%,52%,?,-47%
CCc1ccc(-c2nc(CS(=O)CC(=O)NC3CCCCCC3)c(C)o2)cc1 (centres undefined),/,8.3µM*,3%,21%,7.9µM*,101%
COc1ccc(CNC(=O)CC2Sc3ccccc3NC2=O)cc1 (centres undefined),1%,26%,-2%,-2%,2%,0%
CCN(CC(=O)Nc1c(C(=O)OC)[nH]c2ccc(C)cc12)c1ccc2c(c1)OCO2,20%,?,-13%,13µM*,50µM*,9%
CN(CC(=O)Nc1cccc(F)c1)C(=O)c1cc(-c2cccs2)nn1-c1ccccc1,2%,7%,-12%,-2%,-14%,-13%
CCOC(=O)N1CCN(C(=O)c2ccc3c(c2)N(C)C(=O)/C(=C\c2ccc(OCC)c(OC)c2)S3)CC1,-5%,52%,6%,1.2µM*,-2%,214%
COC(=O)c1cc(NC(=O)c2cc3ccccc3o2)cc(C(=O)OC)c1,3%,-16%,-1%,-3%,0%,-15%
CNS(=O)(=O)c1cc(-c2nnc(Nc3ccc(CC(N)=O)cc3)c3ccccc23)ccc1C,-1%,30%,-10%,7.4µM*,11%,61%
COc1ccc(-c2nc3ccccc3n3c(-c4cccc(C)c4)c4c(=O)n(C)c(=O)n(C)c4c23)cc1OC,/,/,26%,/,5%,/
Cc1cccc(N2C(=O)NC(=O)/C(=C\c3cnc(-c4ccccc4)nc3)C2=O)c1,-12%,?,?,2%,5µM*,-31%
CCc1cc(C(c2ccc(F)cc2)N2CCOCC2)c(NC(=O)c2ccccc2)s1 (centres undefined),-2%,72%,1%,?,4µM*,-31%
SMILES,SARS PLP yeast,Pf growth 96h,AmpC inh detg,Pf growth 48h,Sm TGR inh,AmpC inh no detg
O=C(CCc1ccccc1)N1CCN(c2ccc(F)cc2)CC1,-1%,0%,-1%,-5%,/,22%
O[C@H]1[C@H]2[C@H](O)CCCN2C[C@H]1O,/,9.5µM*,/,-5%,/,/
Cc1cccc(CN2C(=O)NC(c3ccccc3)(c3ccccc3)C2=O)c1,-6%,?,1%,10µM*,-11%,-35%
COC(=O)c1[nH]c2cc(OC)ccc2c1NC(=O)CCN1CCN(c2cccc(C)c2C)CC1,-1%,-5%,?,2.6µM*,5%,156%
CCCCOc1ccc(C(=O)NCCc2sc3nc(-c4ccc(OC)cc4)nn3c2C)cc1,/,/,8%,/,9%,/
COc1ccccc1C(=O)Nc1ccc(S(=O)(=O)N2CCc3ccccc32)cc1,3%,?,3%,/,5%,-28%
Cc1ccc(C)n1-c1cc([N+](=O)[O-])ccc1-n1ccnc1,-1%,?,5%,12µM*,-2%,-8%
O=C(c1cccs1)N(Cc1cccnc1)c1nc2ccc(F)cc2s1,/,/,5%,/,3%,/
CCCC(=O)Oc1ccc(N(C(=O)CCC)S(=O)(=O)c2cccc([N+](=O)[O-])c2)cc1,-18%,4.7µM*,-22%,-9%,-25%,-29%
Cc1ccc(C(C(=O)NC2CCCC2)N(C(=O)c2csnn2)C2CC2)cc1 (centres undefined),1%,29%,-10%,-21%,-1%,6%
C=CCn1c(NCc2cc(Cl)ccc2O)nc2ccccc21,-1%,?,-17%,?,-6%,14µM*
CCOc1cc2c3c(c1)C1(Nc4ccccc4S1)C(=O)N3C(C)(C)CC2C (centres undefined),-22%,?,-5%,/,-8%,-25%
Cc1cccc(OCC(=O)N/N=C/c2ccc3c(c2)OCO3)c1,-1%,15%,5%,20%,10%,-23%
Cc1ccc(S(=O)(=O)NCCc2nnc3ccc(SCc4ccccc4F)nn23)cc1,/,/,-2%,/,8%,/
CCC(=O)N1CCc2cc(S(=O)(=O)NC(CC(C)C)C(=O)NCc3ccc(F)cc3)ccc21 (centres undefined),/,/,-2%,/,9%,/
